# Measurements as given in the supplement of paper PMC8728848.
# About 410 targets per protein were measured; listed, in parts, are those with the strongest signals and a random draw of the rest.
# What was measured:
# Experiment in all cases: glycan array binding signal (z-score within array); higher = stronger binding
# Conditions in all cases: glycan notation: IUPAC condensed, linker removed
# [1] = test system: Fuc(b1-3)GlcNAc
# How it was run: (§1)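 The binding signal is a Z-score computed within each array. Data were drawn from 3228 arrays in the Consortium for Functional Glycomics database, restricted to those with a known protein sequence. Scores were averaged over arrays of the same protein sequence at different concentrations or buffers, and over linkers, and negative values can be taken as non-binding.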
# [2] = test system: Gal(a1-3)Gal(b1-3)GlcNAc(b1-2)Man
# How it was run: as §1
# [3] = test system: Gal(a1-3)Gal(b1-3)[Fuc(a1-4)]GlcNAc(b1-2)Man(a1-3)[Gal(a1-3)Gal(b1-3)[Fuc(a1-4)]GlcNAc(b1-2)Man(a1-6)]Man(b1-4)GlcNAc(b1-4)GlcNAc
# How it was run: as §1
# [4] = test system: Gal(a1-3)Gal(b1-3)GlcNAc(b1-6)GalNAc
# How it was run: as §1
# [5] = test system: Gal(a1-3)Gal(b1-3)GlcNAc
# How it was run: as §1
# [6] = test system: Gal(a1-3)Gal(b1-4)GlcNAc(b1-2)Man(a1-3)[Gal(a1-3)Gal(b1-4)GlcNAc(b1-2)Man(a1-6)]Man(b1-4)GlcNAc(b1-4)GlcNAc
# How it was run: as §1
# [7] = test system: Gal(a1-3)Gal(b1-4)GlcNAc(b1-2)Man
# How it was run: as §1
# [8] = test system: Gal(a1-2)Gal
# How it was run: as §1
# [9] = test system: Fuc(a1-4)GlcNAc
# How it was run: as §1
# [10] = test system: Gal(a1-3)Gal(b1-3)GlcNAc(b1-2)Man(a1-3)[Gal(a1-3)Gal(b1-3)GlcNAc(b1-2)Man(a1-6)]Man(b1-4)GlcNAc(b1-4)GlcNAc
# How it was run: as §1
substance,measurement,setting,value
Actinohivin (Actinomycete K97),glycan array binding signal (z-score),[1],-0.17
same,glycan array binding signal (z-score),[2],0.041
same,glycan array binding signal (z-score),[3],0.526
LcI (Legionella pneumophila),glycan array binding signal (z-score),[1],0.056
same,glycan array binding signal (z-score),[4],4
same,glycan array binding signal (z-score),[5],4.41
same,glycan array binding signal (z-score),[6],0.12
same,glycan array binding signal (z-score),[7],-0.012
"SpGH101 (Streptococcus pneumoniae), Q8DR60",glycan array binding signal (z-score),[3],0.17
Epa22,glycan array binding signal (z-score),[8],-0.244
same,glycan array binding signal (z-score),[2],-0.377
AgI/II Vhelical-GFP (Streptococcus mutans),glycan array binding signal (z-score),[9],19.1
same,glycan array binding signal (z-score),[1],-0.193
same,glycan array binding signal (z-score),[2],-0.049
"Wza (Escherichia coli), P0A930",glycan array binding signal (z-score),[1],1.51
same,glycan array binding signal (z-score),[10],0.652
"BambL (Burhholderia ambifaria), Q0B4G1",glycan array binding signal (z-score),[9],6.86
same,glycan array binding signal (z-score),[1],4.1
"SiiE (Salmonella typhimurium), A0A0H3NVH0",glycan array binding signal (z-score),[5],0.637
AgI/IIC123-GFP (Streptococcus mutans),glycan array binding signal (z-score),[9],6.16
